The results in this text go back to ChEMBL document CHEMBL3988442, “University of Dundee, Small-Polar-MMV Screening Library” (2021).

Holding throughout (design): scale not given: direction of the effect not stated beside the values
Assay [1] has as its target Protein translocase subunit SecA (Escherichia coli (strain K12)) (UniProt P10408). In words: Assay to Identify E. coli SecA ATPase Inhibitors. The assay is classed as functional. The note with it: 30 µM.
For assay [2], the target named is T1, Ubiquitin-activating enzyme e1, putative (Leishmania donovani (strain BPK282A1)) (UniProt E9BSI1).
T1 sequence (whole entry): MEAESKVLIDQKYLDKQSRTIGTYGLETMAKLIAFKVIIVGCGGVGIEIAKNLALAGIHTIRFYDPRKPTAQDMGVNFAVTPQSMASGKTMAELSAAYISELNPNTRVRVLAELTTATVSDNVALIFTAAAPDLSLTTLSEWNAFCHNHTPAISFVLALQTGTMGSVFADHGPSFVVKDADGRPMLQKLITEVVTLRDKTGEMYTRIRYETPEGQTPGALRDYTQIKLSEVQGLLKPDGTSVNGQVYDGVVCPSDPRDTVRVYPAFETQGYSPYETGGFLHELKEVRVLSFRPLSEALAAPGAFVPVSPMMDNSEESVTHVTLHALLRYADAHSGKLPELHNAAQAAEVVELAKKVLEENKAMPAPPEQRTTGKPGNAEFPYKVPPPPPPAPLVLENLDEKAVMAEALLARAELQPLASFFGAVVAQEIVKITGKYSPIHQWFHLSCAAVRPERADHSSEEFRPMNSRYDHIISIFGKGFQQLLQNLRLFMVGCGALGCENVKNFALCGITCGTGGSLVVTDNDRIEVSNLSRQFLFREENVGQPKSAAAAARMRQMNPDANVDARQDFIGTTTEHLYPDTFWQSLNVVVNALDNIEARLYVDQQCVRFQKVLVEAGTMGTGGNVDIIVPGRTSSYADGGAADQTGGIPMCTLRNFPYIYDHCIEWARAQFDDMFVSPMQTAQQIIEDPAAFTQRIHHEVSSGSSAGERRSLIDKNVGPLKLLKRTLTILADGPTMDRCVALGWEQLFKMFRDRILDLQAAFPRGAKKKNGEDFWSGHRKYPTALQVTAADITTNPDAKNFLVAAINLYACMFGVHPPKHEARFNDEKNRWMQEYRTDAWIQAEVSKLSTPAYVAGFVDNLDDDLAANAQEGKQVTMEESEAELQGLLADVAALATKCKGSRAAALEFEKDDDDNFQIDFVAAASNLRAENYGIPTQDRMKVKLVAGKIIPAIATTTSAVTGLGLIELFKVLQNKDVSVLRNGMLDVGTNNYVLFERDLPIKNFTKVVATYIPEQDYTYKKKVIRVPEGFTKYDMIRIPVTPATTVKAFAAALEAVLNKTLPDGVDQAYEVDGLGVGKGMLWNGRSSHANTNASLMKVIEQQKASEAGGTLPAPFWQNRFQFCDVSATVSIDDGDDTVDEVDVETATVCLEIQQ
Kind of assay: Leishmania donovani Ubiquitin Activating Enzyme (LdE1). It is filed as functional. The settings on record: 30 µM.

In assay [3] the target is AMP-activated protein kinase, AMPK (Homo sapiens) (UniProt P54646+O43741+P54619+Q9UGJ0+Q9Y478+Q13131+Q9UGI9). In words: AMP-dependent Kinase enzyme assay. An in vitro enzyme assay that detects ADP turnover that is directly proportional to AMPK activity. This uses naive AMPK that is activated during the assay with MK-8722. The note with it: 30 µM. The assay is classed as functional.

Assay [4] has as its target Sialic acid-binding Ig-like lectin 9 (Homo sapiens) (UniProt Q9Y336). Kind of assay: Hs-Siglec9 ALPHAscreen SOP 20170721. The settings on record: 10 µM. (In Alpha technology, singlet oxygen from a donor bead excites a nearby acceptor bead.)
A further assay relates to Trypanosoma cruzi. In words: Trypanosoma cruzi phosphomannomutase and mannose-1-phosphate guanylyltransferase assay. It is filed as functional. The note with it: 10 µM.
Assay [5] addresses T2, Arginase-2, mitochondrial (Homo sapiens) (UniProt P78540).
T2 sequence (whole entry): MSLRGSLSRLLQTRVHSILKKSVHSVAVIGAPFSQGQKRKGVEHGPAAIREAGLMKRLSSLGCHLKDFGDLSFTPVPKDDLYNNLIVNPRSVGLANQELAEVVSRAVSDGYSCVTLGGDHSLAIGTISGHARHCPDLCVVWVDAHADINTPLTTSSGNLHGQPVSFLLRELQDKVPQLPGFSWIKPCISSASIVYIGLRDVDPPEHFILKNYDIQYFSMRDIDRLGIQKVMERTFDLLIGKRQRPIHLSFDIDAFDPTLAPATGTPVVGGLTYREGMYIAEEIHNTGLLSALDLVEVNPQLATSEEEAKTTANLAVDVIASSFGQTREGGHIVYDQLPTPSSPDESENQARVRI
In words: in vitro enzyme assay to detect the production of urea directly proportional to the activity of Arginase II. Further: in the data most compounds retested in dose-response had high values. It is filed as functional. The settings on record: 33.3 µM.

The target of assay [6] is T3, Proteasome subunit beta (Trypanosoma cruzi) (UniProt O96673).
T3 sequence (whole entry): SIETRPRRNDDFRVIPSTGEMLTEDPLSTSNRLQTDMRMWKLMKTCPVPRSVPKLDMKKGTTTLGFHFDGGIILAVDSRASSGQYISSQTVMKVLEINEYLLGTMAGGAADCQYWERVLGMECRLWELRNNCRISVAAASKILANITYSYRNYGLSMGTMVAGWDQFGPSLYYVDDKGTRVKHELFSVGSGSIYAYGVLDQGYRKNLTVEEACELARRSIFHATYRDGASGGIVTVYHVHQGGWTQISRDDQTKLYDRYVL
In words: Trypanosoma cruzi proteasome chymotrypsin-like activity (TcProtChymo) assay. Further: in the data most compounds retested in dose-response had high values. It is filed as functional. The settings on record: 9.37 µM.

The species named for another assay is Homo sapiens. Kind of assay: To identify inhibition of the IFN signalling (Jak-Stat) pathway via expression of an eGFP reporter gene under the control of an IFN-stimulated response element (ISRE) containing MxA promoter. The assay is classed as functional. The note with it: 30 µM. Background: A reporter such as luciferase makes a cellular process visible.
Assay [7] addresses T4, Tyrosyl-tRNA synthetase, putative (Trypanosoma cruzi (strain CL Brener)) (UniProt Q4DSP6).
T4 sequence (whole entry): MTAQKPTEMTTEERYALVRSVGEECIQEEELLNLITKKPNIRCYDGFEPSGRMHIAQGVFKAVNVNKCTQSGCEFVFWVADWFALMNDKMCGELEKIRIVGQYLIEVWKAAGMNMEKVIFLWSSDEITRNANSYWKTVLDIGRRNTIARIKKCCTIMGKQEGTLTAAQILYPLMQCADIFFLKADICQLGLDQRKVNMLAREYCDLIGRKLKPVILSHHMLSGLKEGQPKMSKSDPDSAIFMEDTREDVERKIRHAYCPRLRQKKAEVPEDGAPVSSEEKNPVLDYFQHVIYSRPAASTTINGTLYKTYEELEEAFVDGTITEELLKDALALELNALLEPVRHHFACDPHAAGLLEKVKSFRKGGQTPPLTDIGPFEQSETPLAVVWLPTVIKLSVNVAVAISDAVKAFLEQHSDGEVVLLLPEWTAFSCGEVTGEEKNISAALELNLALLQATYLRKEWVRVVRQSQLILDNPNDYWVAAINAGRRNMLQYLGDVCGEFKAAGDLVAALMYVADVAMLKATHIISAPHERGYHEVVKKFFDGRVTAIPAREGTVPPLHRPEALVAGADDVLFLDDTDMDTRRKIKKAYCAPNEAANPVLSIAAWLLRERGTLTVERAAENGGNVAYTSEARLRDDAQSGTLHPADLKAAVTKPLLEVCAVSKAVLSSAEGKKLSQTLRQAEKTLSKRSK
In words: Trypanosoma cruzi tyrosyl tRNA synthetase (TcYRS) _High Tyrosine SOP. Further: in the data most compounds retested in dose-response had high values. The settings on record: 30 µM. The assay is classed as functional.

The target of assay [8] is T4, Tyrosyl-tRNA synthetase, putative (Trypanosoma cruzi (strain CL Brener)). In words: Trypanosoma cruzi tyrosyl tRNA synthetase (TcYRS) SOP. It is filed as functional. The settings on record: 30 µM.
The target in assay [9] is Chromo domain-containing protein 1 (Saccharomyces cerevisiae (strain ATCC 204508 / S288c) (Baker's yeast)) (UniProt P32657). In words: ScCHD-1 Enzyme Inhibition Assay. Further: in the data most compounds retested in dose-response had high values. The settings on record: 30 µM. It is filed as functional.

For some of these results: Measured potencies and affinities stand elsewhere.

Sialic acid-binding Ig-like lectin 9 (Homo sapiens), sequence (Q9Y336 whole entry): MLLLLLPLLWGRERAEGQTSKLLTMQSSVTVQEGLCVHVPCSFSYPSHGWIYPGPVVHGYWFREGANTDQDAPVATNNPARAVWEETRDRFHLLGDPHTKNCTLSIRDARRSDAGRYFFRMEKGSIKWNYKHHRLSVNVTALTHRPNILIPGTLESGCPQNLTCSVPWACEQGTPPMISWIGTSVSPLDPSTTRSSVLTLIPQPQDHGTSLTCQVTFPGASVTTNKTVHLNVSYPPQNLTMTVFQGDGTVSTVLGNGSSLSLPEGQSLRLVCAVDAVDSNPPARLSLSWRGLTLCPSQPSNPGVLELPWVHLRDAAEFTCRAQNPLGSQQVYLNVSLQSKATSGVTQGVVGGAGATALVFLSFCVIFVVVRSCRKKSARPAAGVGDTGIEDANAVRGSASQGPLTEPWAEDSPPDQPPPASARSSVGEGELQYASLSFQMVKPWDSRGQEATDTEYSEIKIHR
Chromo domain-containing protein 1 (Saccharomyces cerevisiae (strain ATCC 204508 / S288c) (Baker's yeast)), sequence (P32657 whole entry, the tested form may be a part): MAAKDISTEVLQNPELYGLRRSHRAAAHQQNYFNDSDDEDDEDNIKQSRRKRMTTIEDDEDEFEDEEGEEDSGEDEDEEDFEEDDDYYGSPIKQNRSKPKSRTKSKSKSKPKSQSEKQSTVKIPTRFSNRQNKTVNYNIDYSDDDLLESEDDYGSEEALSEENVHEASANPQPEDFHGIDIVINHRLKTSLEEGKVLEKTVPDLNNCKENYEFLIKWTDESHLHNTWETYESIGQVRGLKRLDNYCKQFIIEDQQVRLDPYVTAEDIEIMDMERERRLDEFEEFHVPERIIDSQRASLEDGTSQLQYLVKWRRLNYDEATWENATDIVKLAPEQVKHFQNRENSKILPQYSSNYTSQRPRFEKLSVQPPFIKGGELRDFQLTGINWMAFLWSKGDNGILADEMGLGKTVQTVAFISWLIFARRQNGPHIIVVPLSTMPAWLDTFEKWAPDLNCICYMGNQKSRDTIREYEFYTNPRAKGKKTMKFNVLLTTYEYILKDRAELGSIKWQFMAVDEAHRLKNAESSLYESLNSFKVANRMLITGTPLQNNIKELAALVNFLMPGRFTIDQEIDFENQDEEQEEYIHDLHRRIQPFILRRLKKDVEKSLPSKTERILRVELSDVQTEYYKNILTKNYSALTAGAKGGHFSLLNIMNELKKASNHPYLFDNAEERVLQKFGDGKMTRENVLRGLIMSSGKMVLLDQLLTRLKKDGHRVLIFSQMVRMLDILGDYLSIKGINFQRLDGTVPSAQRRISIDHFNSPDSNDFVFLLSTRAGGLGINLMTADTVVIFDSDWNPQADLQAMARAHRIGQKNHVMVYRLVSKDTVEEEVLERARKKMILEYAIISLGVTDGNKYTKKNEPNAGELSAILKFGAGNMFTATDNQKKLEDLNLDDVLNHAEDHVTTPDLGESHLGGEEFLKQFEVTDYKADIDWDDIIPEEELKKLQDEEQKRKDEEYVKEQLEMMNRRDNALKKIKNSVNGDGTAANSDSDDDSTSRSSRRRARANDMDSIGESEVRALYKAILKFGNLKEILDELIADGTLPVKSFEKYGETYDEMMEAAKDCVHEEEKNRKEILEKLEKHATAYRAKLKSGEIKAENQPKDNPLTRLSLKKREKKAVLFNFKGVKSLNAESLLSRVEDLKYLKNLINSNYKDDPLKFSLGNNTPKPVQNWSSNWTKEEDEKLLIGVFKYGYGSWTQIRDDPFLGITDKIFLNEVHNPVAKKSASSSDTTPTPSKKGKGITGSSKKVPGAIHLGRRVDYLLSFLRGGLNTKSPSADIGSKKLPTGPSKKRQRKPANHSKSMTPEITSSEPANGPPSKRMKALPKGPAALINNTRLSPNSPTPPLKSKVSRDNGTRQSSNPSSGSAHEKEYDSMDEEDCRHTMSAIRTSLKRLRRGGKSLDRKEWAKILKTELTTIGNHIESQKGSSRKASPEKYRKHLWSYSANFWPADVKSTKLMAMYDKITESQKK
Protein translocase subunit SecA (Escherichia coli (strain K12)), sequence (P10408 whole entry): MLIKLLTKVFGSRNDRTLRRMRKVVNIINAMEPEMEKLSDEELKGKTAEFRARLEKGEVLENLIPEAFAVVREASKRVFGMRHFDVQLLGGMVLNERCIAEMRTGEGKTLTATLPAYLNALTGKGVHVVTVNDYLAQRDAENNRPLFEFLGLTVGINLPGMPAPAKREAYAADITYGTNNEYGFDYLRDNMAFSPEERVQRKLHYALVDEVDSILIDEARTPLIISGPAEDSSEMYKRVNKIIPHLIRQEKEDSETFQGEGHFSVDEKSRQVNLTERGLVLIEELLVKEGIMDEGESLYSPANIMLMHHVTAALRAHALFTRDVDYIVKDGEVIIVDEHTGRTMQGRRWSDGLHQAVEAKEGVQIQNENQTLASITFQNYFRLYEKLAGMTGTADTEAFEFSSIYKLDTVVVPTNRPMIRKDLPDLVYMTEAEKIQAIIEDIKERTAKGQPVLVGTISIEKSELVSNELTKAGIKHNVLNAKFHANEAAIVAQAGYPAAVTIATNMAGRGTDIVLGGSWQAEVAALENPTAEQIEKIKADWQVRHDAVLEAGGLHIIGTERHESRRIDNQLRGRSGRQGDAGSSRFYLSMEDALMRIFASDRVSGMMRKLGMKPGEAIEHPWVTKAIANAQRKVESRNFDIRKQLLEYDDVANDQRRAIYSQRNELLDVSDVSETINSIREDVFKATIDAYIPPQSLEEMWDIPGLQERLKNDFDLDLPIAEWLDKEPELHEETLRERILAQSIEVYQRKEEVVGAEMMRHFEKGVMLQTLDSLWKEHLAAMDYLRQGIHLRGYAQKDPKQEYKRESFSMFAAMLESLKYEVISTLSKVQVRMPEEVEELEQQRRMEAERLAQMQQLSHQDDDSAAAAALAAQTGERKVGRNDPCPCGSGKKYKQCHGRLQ

Consider `COc1cc(C(=O)N2CCCC(CNS(C)(=O)=O)C2)cc(OC)c1C` (stereo unspecified), for which the Percent Effect in assay [1] is -5.54%; in assay [2] it was 13.5%; in assay [3] it was 77.8%; in [4], -1.48%; in the assay on Trypanosoma cruzi it was 2.74%; in assay [5] it was 0.802%. For the same compound, the Percent Effect was 1.26% in assay [6]; 11% in the assay listed under Homo sapiens; 7.39% in [7]; 16.1% in [8]; -4.09% in [9].
In the case of `CNS(=O)(=O)c1ccc(C(=O)N2CCCC2Cc2ccccc2)o1` (stereo unspecified), the Percent Effect in [1] is -3.24%; in [2], -42.1%; in assay [3] it was 1.36%; in assay [4], -2.48%; in the assay on Trypanosoma cruzi, 2.52%; in assay [5] it was 1.8%. Besides, the Percent Effect in [6] is 12.6%; in the assay listed under Homo sapiens it was 16.6%; in assay [7], 4.43%; in [8], 16.1%; in assay [9] it was -9.41%.
For `CN1C[C@H]2CCN(C(=O)NC3CCCC3)CC[C@H]2S1(=O)=O`, the Percent Effect is 1.67% in [1]; -4% in assay [2]; 10.5% in [3]; -0.732% in assay [4]; -5.7% with Trypanosoma cruzi; 29.4% in [5]. Also, the Percent Effect in assay [6] was 4.62%; in the assay listed under Homo sapiens it was -1.7%; in [7], 1.06%; in assay [8], -2.56%; in assay [9], -5.65%.
In the case of `Cc1nnc(CCNC2CCN(c3ncnc4c(C)csc34)CC2)s1`, the Percent Effect in [1] was -3.21%; in assay [2] it was 7.79%; in [3], 3.06%; in assay [4] it was 11%; in the assay on Trypanosoma cruzi, 7.77%; in [5] it was -2.76%. Further, the Percent Effect in assay [6] was 12.8%; in the assay filed under Homo sapiens, 40.2%; in assay [7], 8.6%; in assay [8], 16.1%; in assay [9], -8.66%.
Consider `COc1ccccc1CN1CC[C@H]2C[C@@H](C(=O)N3CCCC3)O[C@H]2C1`, for which the Percent Effect in assay [1] was 2.23%; in assay [2], 13%; in assay [3], 4.84%; in assay [4], -5.31%; in the assay on Trypanosoma cruzi, -7.99%; in assay [5], 4.52%. The Percent Effect in [6] is 8.88%; in the assay filed under Homo sapiens, 6%; in [7] it was 6.35%; in assay [8], 14.1%; in assay [9], -7.87%.
As to `Cc1n[nH]c(C2CN(CC(=O)NCc3ccco3)CCO2)n1` (stereo unspecified), the Percent Effect is -7.98% in assay [1]; 0% in assay [2]; 3.1% in assay [3]; -5.39% in assay [4]; -5.36% in the assay with Trypanosoma cruzi; -2.6% in assay [5]. Besides, the Percent Effect in assay [6] was 6.8%; in the assay filed under Homo sapiens, 24.6%; in assay [7], -1.64%; in [8] it was -3.7%; in [9] it was -2.33%.
Regarding `CCCC(C)C(=O)NCc1cn2cc(Br)ccc2n1` (stereo unspecified), the Percent Effect in assay [1] is -3.66%; in assay [2], -44.7%; in assay [3], 5.33%; in [4] it was 4.19%; in the assay with Trypanosoma cruzi it was -0.876%; in assay [5], -2.37%. For the same compound, the Percent Effect in assay [6] was 9.68%; in the assay listed under Homo sapiens, 4.86%; in [7] it was 9.57%; in [8] it was 15.6%; in assay [9] it was -2.1%.
For the compound `CCc1nnc2n1CCN(Cc1ccc(C(=O)N3CCCC3)cc1)C2`, the Percent Effect is -2.96% in [1]; 13.5% in assay [2]; 2.51% in assay [3]; -7.2% in [4]; -2.69% in the assay with Trypanosoma cruzi; -4.25% in assay [5]. Also, the Percent Effect in assay [6] was 12.8%; in the assay filed under Homo sapiens it was 17.1%; in assay [7], 6.93%; in [8] it was 15.8%; in [9] it was -4.5%.
On to `NC(=O)c1ccc(N2CCCCC2)c(NC(=O)c2cc(Br)ccc2F)c1`, for which the Percent Effect in assay [1] is -3.67%; in assay [2] it was 7.79%; in assay [3], 2.61%; in [4] it was 8.24%; in the assay with Trypanosoma cruzi, 0.295%; in assay [5], -16.6%. The Percent Effect is 14.8% in [6]; 1.93% in the assay filed under Homo sapiens; 4.3% in [7]; 6.17% in assay [8]; 24.8% in [9].
`CCN1CCN(Cc2ccnc(-c3cccnc3)n2)CC1`: the Percent Effect in assay [1] was -8.52%; in [2] it was 20.3%; in assay [3], 0.102%; in assay [4], 1.94%; in the assay on Trypanosoma cruzi, -0.79%; in [5], -1.62%. Further, the Percent Effect in assay [6] is 15.3%; in the assay listed under Homo sapiens, -6.28%; in assay [7], 4.3%; in [8], 16.9%; in assay [9], -29.4%.
As to `CC(C)N1CCOCC2(CN(Cc3nccs3)CCO2)C1` (stereo unspecified), the Percent Effect is -5.04% in assay [1]; 20.8% in assay [2]; -4.7% in [3]; -3.15% in assay [4]; 2.66% with Trypanosoma cruzi; 0.645% in assay [5]. The Percent Effect was 16.7% in assay [6]; 3.46% in the assay listed under Homo sapiens; 9.52% in [7]; 14.1% in [8]; -7.32% in assay [9].
